Several values for one entry are separate records, joined by “and”; a condition that tells them apart may be missing. Equal entries are not always repeated.
Each molecule was assayed against Bromodomain-containing protein 4 (Homo sapiens) (UniProt O60885). Conditions: Compound concentration 20.0 uM, Protein concentration 2.0 uM, Result type QC Liability.

CCOC(=O)N1CCC(CN(Cc2ccc(Cl)cc2)Cc2ccc([N+](=O)[O-])s2)C1 (centres undefined) was tested. Which ΔTm did it give?
Its ΔTm is -2.61 °C.

How did the ΔTm turn out when C[C@]12CC[C@@H]3c4ccc(O)cc4CC[C@H]3[C@@H]1C[C@H]1OC(=O)C[C@]12O was run?
Its ΔTm is -11.6 °C.

With Cc1c(-c2c(F)cc(C(N)=O)c3[nH]c4c(c23)CC[C@H](C(C)(C)O)C4)cccc1-n1c(=O)c2cccc(F)c2n(C)c1=O as the molecule, how does the ΔTm read?
The ΔTm was -0.86 °C.

For COc1cc2nc(C)nc(NC3(c4ccccc4)CC3)c2cc1OC, which ΔTm is on record?
Its ΔTm is -0.74 °C.

CCOC(=O)/N=C(\N)c1ccc(OCc2cccc(COc3ccc(C(C)(C)c4ccc(OC(=O)OCC)cc4)cc3)c2)cc1 was tested. Which ΔTm did it give?
The ΔTm was -10.4 °C.

For COC(=O)c1sccc1S(=O)(=O)Nc1ccc(Nc2ccccc2)cc1OC, which ΔTm is on record?
The ΔTm was -3.85 °C.

With CCS(=O)(=O)Nc1cccc(Oc2cncc(Nc3ccc(I)cc3F)c2C(N)=O)c1 as the molecule, how does the ΔTm read?
Its ΔTm is -0.22 °C.

FC(F)(F)c1ccc(CNc2ccc(Cc3c[nH]c4ncc(Cl)cc34)cn2)cn1 was tested. Which ΔTm did it give?
The ΔTm was 2 °C.

Which ΔTm does the source give for Fc1cccc(-n2cnc3c(NCc4nc5c(F)c(F)ccc5[nH]4)nc(N4CCOCC4)nc32)c1 here?
The ΔTm was 0.39 °C.

With CCc1nc(-c2cccc(C)c2)c(-c2ccnc(NC(=O)c3ccccc3)c2)s1 as the molecule, how does the ΔTm read?
The ΔTm was -1.99 °C.

Cn1cc(-c2ccc(-c3cncc(Cl)c3N3CCC4(CCNC4=O)CC3)cc2)cn1 was tested. Which ΔTm did it give?
Its ΔTm is 0.07 °C.

Which ΔTm does the source give for CN[C@@H](C)C(=O)N[C@H](C(=O)N1CCC[C@H]1C(=O)N[C@H]1c2ccccc2C[C@H]1OCC#CC#CCO[C@@H]1Cc2ccccc2[C@@H]1NC(=O)[C@@H]1CCCN1C(=O)[C@@H](NC(=O)[C@H](C)NC)C1CCCCC1)C1CCCCC1 here?
Its ΔTm is -4.51 °C.

O=C(Cc1ccccc1)Nc1nnc(N2CC[C@@H]3[C@H]2CN3c2cccnn2)s1 was tested. Which ΔTm did it give?
The ΔTm was -3.72 °C.

How did the ΔTm turn out when C[C@@H]1CC(=O)N(C2CC2)N=C1c1ccc(NC(=O)N2Cc3ccncc3C2)cc1 was run?
Its ΔTm is -0.04 °C.

Which ΔTm does the source give for CCOC(=O)Nc1ccc2c(c1)N(C(=O)CN(CC)CC)c1ccccc1CC2 here?
Its ΔTm is -1.53 °C.

With O=C(Nc1cccc(Nc2nccc(Nc3cccc(C(F)(F)F)c3)n2)c1)C1CC1 as the molecule, how does the ΔTm read?
Its ΔTm is 1.77 °C.

With CN(C)c1ccc(-c2cc3ncccc3c(OCCCCO)n2)cc1 as the molecule, how does the ΔTm read?
Its ΔTm is -2.64 °C.

For COCCc1ccc(-c2c(C)nc3c(N4CCOCC4)ccnn23)cn1, which ΔTm is on record?
The ΔTm was -1.01 °C.

With O=C(O)c1ccc2c(c1)nc(NCc1ccccc1)c1ncncc12 as the molecule, how does the ΔTm read?
Its ΔTm is -2.21 °C.

Which ΔTm does the source give for Cc1nc2ccc(Cl)cc2c(-c2ccccc2)c1CC(=O)O here?
Its ΔTm is -0.84 °C.

With Nc1ncc2c(n1)-c1c([nH]c3ccc(C4CC4)cc13)CCCC2 as the molecule, how does the ΔTm read?
The ΔTm was -1.04 °C.

How did the ΔTm turn out when C[C@H](NC(=O)c1cc(Cl)ccc1Oc1ccc(F)cc1)c1ccc(C(=O)O)cc1 was run?
Its ΔTm is -0.23 °C.

CCS(=O)(=O)c1cc2cc(C[C@@](O)(CC(C)(C)c3ccc(F)cc3C(N)=O)C(F)(F)F)[nH]c2cn1 was tested. Which ΔTm did it give?
Its ΔTm is 0.67 °C and -0.3 °C.

Cc1cc(CN)cc(C)c1-c1ncn(C)c1-c1cncn1C was tested. Which ΔTm did it give?
The ΔTm was -1.42 °C.

Which ΔTm does the source give for CS(=O)(=O)CCNCc1ccc(-c2ccc3ncnc(Nc4ccc(OCc5cccc(F)c5)c(Cl)c4)c3c2)o1 here?
The ΔTm was -2.54 °C.

With CCNc1ccc(-c2nn(-c3ccccc3C)c3c2C(C)Cc2nc(NC(=O)OC)sc2-3)cn1 (centres undefined) as the molecule, how does the ΔTm read?
The ΔTm was -2.96 °C.

COc1cc(C(=O)NC2CCN(C)CC2)ccc1Nc1ncc2c(n1)N(C1CCCC1)CC(F)(F)C(=O)N2C was tested. Which ΔTm did it give?
Its ΔTm is 7.37 °C.

For CCC(C)(C)CC[C@H](NC(=O)N1CCOCC1)C(=O)NC1(C#N)CCN(C)CC1, which ΔTm is on record?
Its ΔTm is -0.41 °C.

For CCCc1c(OCCCOc2ccc(OCC(=O)O)cc2)ccc(C(C)=O)c1O, which ΔTm is on record?
Its ΔTm is -2.92 °C.

For Cc1cc(-c2nc(-c3ccc(OC(F)(F)F)cc3)no2)nn1Cc1ccnc(N2CCN(C3CC3)CC2)c1, which ΔTm is on record?
Its ΔTm is 0.31 °C.

How did the ΔTm turn out when CN1CC(=O)N(C)c2cnc(Nc3ccc(NC(=O)Nc4cccc(C(=O)O)c4)cc3)nc21 was run?
Its ΔTm is 0.02 °C.

O=C(Cc1ccccc1)Nc1nnc(N2C[C@H]3C[C@@H]2CN3c2cccnn2)s1 was tested. Which ΔTm did it give?
The ΔTm was -1.06 °C.

COCCNC1CCC(Nc2cc(-c3csc(NCC4(C#N)CCOCC4)n3)c(Cl)cn2)CC1 (centres undefined) was tested. Which ΔTm did it give?
The ΔTm was -0.18 °C.

COCCOCn1c(S(C)(=O)=O)nc2c1c(=O)n(C)c(=O)n2C was tested. Which ΔTm did it give?
The ΔTm was -12.2 °C.

Cc1cn([C@@H](C)CC#N)c(=O)c2cc(Cn3nc(C(F)F)cc3Cl)nn12 was tested. Which ΔTm did it give?
Its ΔTm is -0.88 °C.

Which ΔTm does the source give for CC(=O)N1CCN([C@H]2CCC[C@@H](NC(=O)c3cc4c(F)ccc(C)c4[nH]3)C2)CC1 here?
The ΔTm was -1.7 °C.

With CN1C(=O)c2ccccc2N(C)c2nc(Nc3cnn(C4CCNCC4)c3)ncc21 as the molecule, how does the ΔTm read?
The ΔTm was 3.95 °C.

Which ΔTm does the source give for Cn1cnc(Cn2ccc3ccc(CNCc4[nH]c5ccccc5c4[C@H]4NC(=O)c5ccc(O)cc54)cc32)c1 here?
Its ΔTm is 0.36 °C.

Which ΔTm does the source give for O=C(O)[C@]1(Cc2cccc(Nc3nccs3)n2)CC[C@@H](Oc2cccc(Cl)c2F)CC1 here?
Its ΔTm is 0 °C.

From ChEMBL document CHEMBL5308504, “Tm Shift (DSF) assay results for EUbOPEN Chemogenomics Library” (2023)
